Source: PubChem BioAssay (National Center for Advancing Translational Sciences (NCATS))
12-hLO inh: qHTS Assay for Inhibitors of 12-hLO (12-human lipoxygenase); purified 12-hLO, xylenol orange hydroperoxide absorbance; 150,000 compounds, 0.12% hits; Potency, µM (doses to about 57.1 µM), hits mostly inhibitors; Polyunsaturated fatty acid lipoxygenase ALOX12 (Homo sapiens), P18054; note: nearly all actives have a fitted effect of over 55% in size
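Lipoxygenase turnover measured by absorbance at 573 and 405 nm after Fe-XO development. Human 12hLO 150 nM, arachidonate 40 uM, pH 7.0 Hepes buffer with detergent; 15 min compound preincubation, 30 min reaction.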
ALOX15B inhib: qHTS Assay for Inhibitors of 15-hLO-2 (15-human lipoxygenase 2); AID 881, 2007; Potency, µM (top dose mostly 57.1 µM), actives largely listed as inhibitors; Polyunsaturated fatty acid lipoxygenase ALOX15B (Homo sapiens), O15296; purified 15hLO-2, xylenol orange hydroperoxide absorbance; 110,000 compounds, 0.56% hits; note: nearly all actives have a fitted effect of over 60% in size
Target sequence (O15296 whole entry, looked up): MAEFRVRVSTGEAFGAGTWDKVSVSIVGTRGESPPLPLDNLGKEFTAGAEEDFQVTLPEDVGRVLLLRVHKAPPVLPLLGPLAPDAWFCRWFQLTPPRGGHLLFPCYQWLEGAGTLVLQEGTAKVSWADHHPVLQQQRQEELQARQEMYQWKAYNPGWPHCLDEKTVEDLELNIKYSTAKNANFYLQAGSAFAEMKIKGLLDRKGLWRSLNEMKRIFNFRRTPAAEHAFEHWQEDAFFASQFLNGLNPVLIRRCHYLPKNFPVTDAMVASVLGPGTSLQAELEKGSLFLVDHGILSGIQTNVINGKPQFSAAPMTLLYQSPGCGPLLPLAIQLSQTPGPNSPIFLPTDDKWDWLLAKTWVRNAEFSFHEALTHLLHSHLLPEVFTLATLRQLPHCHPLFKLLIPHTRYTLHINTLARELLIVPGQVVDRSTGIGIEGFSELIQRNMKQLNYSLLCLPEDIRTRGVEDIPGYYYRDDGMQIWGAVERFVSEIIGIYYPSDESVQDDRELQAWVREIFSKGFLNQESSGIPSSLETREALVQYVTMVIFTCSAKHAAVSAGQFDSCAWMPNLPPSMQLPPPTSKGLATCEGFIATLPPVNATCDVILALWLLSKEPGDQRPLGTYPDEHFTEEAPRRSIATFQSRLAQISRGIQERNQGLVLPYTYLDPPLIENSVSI
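Screening format was qHTS against 50 nM purified 15hLO-2 in Hepes pH 7.5 with detergent. Activity follows hydroperoxide formation from 45 uM arachidonic acid, measured as 573:405 nm absorbance ratio of the ferric-xylenol orange complex.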
HPGD block: qHTS Assay for Inhibitors of HPGD (15-Hydroxyprostaglandin Dehydrogenase); AID 894, 2007; Potency, µM, hits mostly inhibitors; 150,000 compounds, 4.3% hits; 15-hydroxyprostaglandin dehydrogenase [NAD(+)] (Homo sapiens), P15428; purified HPGD, NADH fluorescence kinetic, PGE2 substrate; active = well fitted inhibition curve with a large enough effect, not every such curve was filed as active; inconclusive = small, poorly fitted or top-dose-only effect, or another doubt; inactive = no such curve, though single readings can be large or run the other way
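NADH formation kinetics: reaction with 30 uM PGE2 and 1 mM NAD+ (final), 20 nM enzyme, Tris-HCl pH 8 with Tween 20, after 15 min compound preincubation at room temperature. Fluorescence change, last versus first of five reads.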
PNC inhibitor: High Content Assay for Compounds that inhibit the Assembly of the Perinucleolar Compartment. AID 2417, 2010. activity change (PNC), negative = inhibition, % at 10 µM. 140,000 compounds, 3.1% hits. PC3M PTB-GFP, PNC prevalence imaging, 16 h; active compounds read low;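 active = readout at or below -70, meaning at least 70% loss of cells showing the perinucleolar compartment, a nuclear body marking cancer cells; inconclusive = readout between -30 and a set limit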
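Compounds are pinned in duplicate onto adhered PC3M cells stably expressing GFP-tagged PTB and incubated 16 h at 37 C. Cells are then fixed, nuclei stained with Hoechst, and PNC-positive cells counted.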
IMPase Li cell: qHTS Assay for Identifying the Cell-Membrane Permeable IMPase Inhibitors: Potentiation with Lithium. CHO-M1 cells, IP1 TR-FRET (IP-One), carbachol + lithium. Potency, µM (doses to about 59.4 µM), actives largely listed as inhibitors. 210,000 compounds, 0.35% hits. AID 1457, 2008;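 note: IP1 builds up when IMPase is blocked and the TR-FRET signal falls; nearly all actives have a fitted effect of over 50% in size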
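CHO cells stably expressing M1 receptor (2000/well, cultured 16–30 h) treated 30 min at 37C with compound plus low lithium. Cytosolic IP1 by TR-FRET (665/620 ratio and 620 channel) after 10 min lysis; AC50 by Hill fit.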
IMPase inh: qHTS Assay for Identifying the Cell-Membrane Permeable IMPase Inhibitors | Inositol monophosphatase 1 (Rattus norvegicus), P97697 | inhibition (IP1 accumulation), % at 46.1 µM | CHO-M1 cells, IP1 accumulation, HTRF TR-FRET ratio | 120,000 tested, under 10 active; active = well fitted curve in the direction sought with a large enough effect in the signal ratio, not every such curve was filed as active; inconclusive = small, poorly fitted or top-dose-only effect, or a change in a side signal; inactive = no such curve, though single readings can be large or run the other way; the % refers to the signal ratio;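 note: cells stimulated with carbachol in lithium chloride buffer; higher means more IMPase inhibition seen as more IP1 and lower FRET ratio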
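Cellular IMPase inhibition is scored as a rise in cytosolic IP1, detected by competitive TR-FRET between d2-labelled IP1 and a europium anti-IP1 antibody. M1-expressing CHO cells were stimulated with carbachol for 30 min at 37C, with lithium (50 mM LiCl) present in the buffer.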
Numbers stand for hits; . = inactive; ? = inconclusive; / = not tested or not shown; [ ] = remark or other dose. A selection: hits, their analogues and other compounds. The true share with any hit is near 5.4%. Unless noted, calls come from the whole dose curve; as a rule, active = well fitted curve in the direction sought with a large enough effect; inconclusive = small, poorly fitted or top-dose-only effect, or another doubt; inactive = no such curve, though single readings can be large; an effect the other way counts as inactive or inconclusive.

SMILES | 12-hLO inh | ALOX15B inhib | HPGD block | PNC inhibitor | IMPase Li cell | IMPase inh
CC(C)(C)c1ccc(NC(=O)CSc2nnc3scc(-c4ccccc4)n23)cc1 | / | / | / | / | / | .
O=C(O)C1=C/C(=C(/c2ccccc2)c2cc(C(=O)O)c(O)c3ccccc23)c2ccccc2C1=O | .[11.4 µM] | .[11.4 µM] | . | / | . | /
O=C(CN1CCOCC1)Nc1ccc(C2CCCCC2)cc1 | . | . | 15.8µM | . | . | .
CCC(=O)c1ccc(OCC(O)Cn2nnc3ccccc32)cc1 (stereo not given) | / | / | / | / | . | /
COC(=O)[C@H]1C[C@H]2CC[C@H](O)C[C@H]2N1Cc1c(F)cccc1Cl | . | . | . | / | . | /
Cc1ccc(-c2cc(C(=O)NC3=NCCS3)c3cc(Br)ccc3n2)o1 | . | ? | 2.51µM | . | ? | .
COc1cc(OC)nc(NC(=O)CS(=O)(=O)c2ccccc2)n1 | . | / | . | -119 | . | .
NC(=O)NCCC1=CCCCC1 | . | . | . | . | . | .
COc1ccc(/C=C(\C#N)C(=O)OCC(=O)Nc2c(C)cccc2C)cc1 | . | / | . | -81 | . | /
O=C(Cn1cc(C(=O)c2cccs2)c2ccccc21)Nc1ccc(Br)cc1 | / | / | / | / | / | .
CCOc1ccc(S(=O)(=O)NCc2ccccn2)cc1 | . | . | . | -111.3 | . | .
O=C(CSc1nc2ccccc2o1)N1CCN(C(=O)c2ccco2)CC1 | . | . | . | . | . | .
CCCCN(C)C(=O)c1coc(=O)c2ccccc12 | . | . | 22µM | . | . | .
c1cncc(-c2nnc3n2CCC3)c1 | . | . | . | . | . | .
O=C(NNC(=S)NC1CCCCC1)c1sc2ccccc2c1Cl | . | / | . | . | . | /
Cc1nc(SCn2nnc3ccccc3c2=O)nc(C)c1C | . | . | 14µM | ? | . | .
CCCCc1nc2c(c3c1C[C@H](C)OC3)CN(C(=O)NCc1ccco1)CC2 | .[11.4 µM] | / | . | / | . | /
O=C(Nc1ccc(N2CCCCC2)c(Cl)c1)c1ncn[nH]1 | . | . | 13µM | ? | . | .
OCCNc1ncnc2c1ncn2[C@@H]1O[C@@H](CO)[C@H](O)[C@@H]1O | .[11.4 µM] | .[11.4 µM] | . | / | . | /
COCc1cc(C)nc(SCC(=O)c2ccc(O)c(O)c2)c1C#N | . | .[11.4 µM] | 15.8µM | . | . | .[1.84 µM]
CCOC(=O)C1CCCN(c2cc(C)nc3cc(-c4ccc(Cl)cc4)nn23)C1 (stereo not given) | . | / | ? | -100 | . | .
COc1ccc(N(C(=O)c2ccccc2)S(=O)(=O)c2ccc3c(c2)n(C)c(=O)n3C)cc1 | / | / | / | / | / | .
CC(=O)[C@@H]1CC[C@@H]2[C@@H]3CC=C4C[C@H](OS(=O)(=O)O)CC[C@@]4(C)[C@H]3CC[C@]21C | . | . | / | / | / | .
O=C(CSc1n[nH]c(-c2ccccc2O)n1)N1CCCc2ccccc21 | ? | . | 10µM | . | . | .
O=C(N/N=C/c1ccc(O)cc1)c1ccc(NC(=O)c2ccccc2Br)cc1 | . | . | 14.1µM | . | . | ?
SMILES | 12-hLO inh | ALOX15B inhib | HPGD block | PNC inhibitor | IMPase Li cell | IMPase inh
O=C(c1ccc(CNc2c(N3CCOCC3)c(=O)c2=O)cc1)N1CC=C(c2ccccc2)CC1 | . | . | 25.1µM | . | . | .
O=C(NCc1cccs1)c1ccc2c(c1)OCCO2 | . | . | 25µM | ? | . | ?
O=C(c1ccc(COc2ccccc2[N+](=O)[O-])o1)N1CCCCCC1 | . | . | 25µM | ? | . | .
COC(=O)c1ccc2nc(C)cc(Nc3cccc(Cl)c3C)c2c1 | / | / | / | / | / | .
COc1ccc(CCNC(=O)C2CCN(S(C)(=O)=O)CC2)cc1OC | . | .[11.4 µM] | . | . | . | .[1.84 µM]
Cc1c(Cl)cc(C(C)(C)C)c(O)c1Cc1c(C)c(Cl)cc(C(C)(C)C)c1O | .[11.4 µM] | .[11.4 µM] | . | / | . | /
CN(C)/C=N/NC(=O)c1ccc(Cl)cc1 | / | / | / | / | . | /
